An excerpt weighted towards active compounds, which were near 2.4% of everything screened.
D2 PAM-1: human D2 receptor positive allosteric modulation. P14416. AID 624464. actives 0.23% (n = 360,000). DiscoveRx D2 beta-arrestin cells, luminescence, 90 min; 100% = 57 uM dopamine signal. potentiation, % (no concentration beside the values); in the data active = potentiation above about 50%
Target sequence (P14416 whole entry, looked up): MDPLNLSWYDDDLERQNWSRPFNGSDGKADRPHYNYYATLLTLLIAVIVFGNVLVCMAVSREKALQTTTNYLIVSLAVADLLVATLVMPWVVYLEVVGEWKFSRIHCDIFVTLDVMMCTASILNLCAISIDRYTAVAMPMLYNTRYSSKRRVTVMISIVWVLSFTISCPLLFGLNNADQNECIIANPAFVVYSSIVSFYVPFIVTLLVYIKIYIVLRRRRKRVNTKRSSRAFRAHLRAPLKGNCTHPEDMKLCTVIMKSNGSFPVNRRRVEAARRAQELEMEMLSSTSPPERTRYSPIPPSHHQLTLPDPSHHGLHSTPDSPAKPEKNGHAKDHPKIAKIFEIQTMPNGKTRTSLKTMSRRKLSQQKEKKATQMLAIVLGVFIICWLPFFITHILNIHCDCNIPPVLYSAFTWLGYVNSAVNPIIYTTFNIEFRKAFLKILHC
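PathHunter beta-arrestin assay in DiscoveRx D2 cells. Compounds were added with an EC20 of dopamine (50 nM final) for 90 min at 37 deg C. Luminescence was read 1 h after detection reagent, with 57 uM dopamine as the EC100 control.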
D2 antag: antagonists of human D2 dopamine receptor. HEK293 TREx D2 cells, calcium flux, dopamine EC80. inhibition, % at 10 µM. P14416. actives 2% (n = 340,000); in the data active = inhibition above about 30%; inactive = below that, where a call was filed; note: 0% is about no effect
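Read-out: kinetic calcium fluorescence (1 cycle/s) in inducible HEK293 T-REx D2 cells after an EC80 dopamine addition that followed 180 s compound preincubation. Loss of the dopamine response indicates antagonism.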
D2 ag-1: human D2 receptor agonism in beta-arrestin assay | P14416 | DiscoveRx PathHunter D2 beta-arrestin, luminescence, 90 min; 100% = 57 uM dopamine signal | activation, % (concentration not given with the values) | actives 0.084% (n = 360,000) | AID 624465; in the data active = activation above about 40%
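DiscoveRx PathHunter D2 beta-arrestin cells (2,100/well) attached overnight, then compound-stimulated 90 min at 37 C in HBSS/10 mM HEPES/0.1% Tween-20 buffer; beta-galactosidase complementation read by luminescence after 1 h at ambient temperature. Dopamine 57 uM final (EC100) as control.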
D2 ag-2: D2 dopamine receptor (human) agonism; P14416; HEK293 T-REx D2 cells, calcium flux agonist mode; activation, % at 2 µM; actives 0.53% (n = 340,000); AID 485358;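 active = activation over 3 SD above normal in the single-dose calcium agonist read, cut at about 30% in these data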; note: 0% is about no effect
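Calcium-flux readout, 1 cycle/sec over 180 s following compound pin transfer, in inducible HEK293 Trex D2 cells (force-coupled); dopamine controls included. Positive calcium responses during this window marked compounds as potential agonists.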
D2 PAM-2: positively modulates the human D2 dopamine receptor allosterically; potentiation, % at 10 µM; HEK293 T-REx D2, calcium flux, EC20 dopamine potentiation; P14416; actives 0.34% (n = 340,000);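 active = potentiation over 3 SD above the plate norm, cut at about 30% in these data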; note: 0% is about no effect
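Tetracycline-induced HEK293 T-REx cells force-coupled to calcium signalling expressed D2; compounds were pin-added after a 10 s baseline, read kinetically 180 s, then an EC20 dopamine challenge followed with a further 180 s calcium read.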
Numbers without * were called inactive; ? = inconclusive; nt = no result given.

SMILES | D2 PAM-1 | D2 antag | D2 ag-1 | D2 ag-2 | D2 PAM-2
Cc1ccc(C(=O)Nc2onc3c2CCCC3)cc1 | nt | nt | nt | -1 | -7
O=C(NCCCN1CCCC1)Nc1ccc(F)cc1 | -15 | -6 | 3 | 0 | -7
O=C(CCCCCn1c(=O)[nH]c2ccsc2c1=O)N1CCN(C2CCCCC2)CC1 | -1 | 53* | -2 | 10 | -5
CC1CCN(C(=O)CCc2ccc(Oc3cc([N+](=O)[O-])cc([N+](=O)[O-])c3)cc2)CC1 | 84* | nt | ? | nt | nt
N/C(Cc1ccc([N+](=O)[O-])cc1)=N\OC(=O)c1ccc2ccccc2c1 | 143* | -5 | ? | 1 | -2
S=C(Nc1cccc(Cl)c1Cl)NC1CCN(Cc2ccccc2)CC1 | -39 | 71* | -3 | 1 | -18
O=C(CN1CCN(Cc2ccccc2)CC1)NCc1ccc(Cl)cc1 | -8 | -1 | 4 | 0 | 2
CCN(c1cccc(C)c1)S(=O)(=O)c1ccc2c(c1)CCN2C(C)=O | -36 | 2 | -1 | -1 | -15
Cc1ccc(C(=O)N2c3nc(-c4ccco4)nn3C3(CCCCC3)[C@@H]3CCCC[C@@H]32)cc1 | nt | nt | nt | 1 | -5
CCOc1ccc(C(=O)O/N=C(\N)c2ccccn2)cc1 | 55* | 2 | ? | 1 | -3
COc1ccc(C2CC(C(F)(F)F)n3nc(C(=O)N(C)Cc4cn(C)nc4C)c(Cl)c3N2)cc1 (stereo not given) | -10 | -1 | 0 | -1 | 34*
COc1ccc(-c2noc(-c3ccc(N4CCN(c5ccccc5OC)CC4)c([N+](=O)[O-])c3)n2)cc1 | nt | nt | nt | -1 | -1
CCCCCCCCCCCNC(=O)c1ccoc1C | -1 | 8 | -3 | nt | 8
O=C(Oc1ccc(Cl)cc1)N1CCCCC1 | -4 | 8 | -2 | -2 | 0
CCOC(=O)C1CCN(C/C=C/c2ccccc2[N+](=O)[O-])CC1 | -13 | 48* | 1 | -1 | -12
Cc1cc(C(=O)N2CCN(S(=O)(=O)c3ccccc3C#N)CC2)c(C)o1 | -4 | 23 | -4 | 0 | 20
CCOc1ccc(N(CC(=O)NC(C)CC)S(C)(=O)=O)cc1 (stereo not given) | -21 | 38* | -3 | 2 | -3
Cc1nn(CC(C)C(=O)N2CCN(S(=O)(=O)c3ccc(Cl)cc3)CC2)c(C)c1C (stereo not given) | -3 | 32* | -4 | 2 | -16
O=C(O)c1nn(CCOc2cccc(Cl)c2)c(=O)c2ccccc12 | 1 | -4 | -3 | 0 | 1
CC(C)[C@H](NC(=O)c1ccco1)C(=O)Nc1ccc(OC(F)F)cc1 | -1 | -2 | -2 | 0 | 4
COc1cccc(N2CCN(Cc3ccsc3)CC2)c1 | -18 | 48* | 0 | 18 | -23
CCOc1cc(C2C(C(=O)OC)=C(C)N=C3SC(C)C(=O)N32)ccc1OC(C)=O (stereo not given) | -14 | -1 | -3 | 0 | 4
Cc1ccc(C)c(Cn2c(C3CC(=O)N(c4ccccc4C)C3)nc3ccccc32)c1 (stereo not given) | nt | nt | nt | -2 | 6
COc1ccccc1N1CCN(C(=O)c2c(C)noc2C)CC1 | -1 | -12 | 4 | 0 | 10
O=C(CN1C(=O)NC2(CCCCCC2)C1=O)Nc1ccc(Cl)c([N+](=O)[O-])c1 | -21 | nt | -3 | nt | nt
SMILES | D2 PAM-1 | D2 antag | D2 ag-1 | D2 ag-2 | D2 PAM-2
Cc1ccccc1CCNC(=O)c1ccc2c(c1)nc1n2CCCCC1 | nt | nt | nt | 0 | -8
CCc1ccc(NC(=O)c2cc(=O)c3ccc(C)c(C)c3o2)cc1 | nt | nt | nt | nt | -29
Cc1[nH]oc(=O)c1N=Nc1ccccc1 | 57* | -7 | 15 | 0 | 4
COc1ccc(NC(=O)CCc2nnc3n(Cc4ccccc4Cl)c(=O)c4ccccc4n23)cc1 | nt | nt | nt | 0 | -2
COC(=O)c1c(-c2cccs2)csc1NC(=O)COc1ccc(C(C)C)cc1 | nt | nt | nt | 3 | -3
Cc1ccc(NC(=O)CSCC#N)cc1 | 0 | 87* | 0 | 0 | -18
CCC(C)c1ccc(NC(=S)NC2CCN(Cc3ccccc3)CC2)cc1 (stereo not given) | -35 | nt | -3 | nt | -23
O=C(Nc1ccc(S(=O)(=O)Nc2ccccn2)cc1)c1cccc([N+](=O)[O-])c1 | 16 | 39* | 3 | 0 | -3
O=C(NC1CC1)c1cc2c(s1)-c1ccccc1OC2 | -11 | 34* | -1 | -1 | -11
Cc1ccc(N2CC(C(=O)N3CCC(C(=O)Nc4ccc(Br)cc4)CC3)CC2=O)cc1 (stereo not given) | -9 | 11 | 2 | 3 | 3
Cc1cccc(C(=O)O/N=C(\N)c2ccc(Br)cc2)c1 | 138* | -19 | ? | -2 | -7
Cc1nc2c(C(=O)N(C)Cc3ccccc3)c[nH]n2c(=O)c1Cc1ccc(Cl)cc1 | nt | nt | nt | nt | -9
COc1cc(C(=O)NCCC(=O)NC(C)CCc2ccccc2)cc(OC)c1OC (stereo not given) | -2 | -8 | -4 | 0 | 33*
NC(N)=NC(N)=Nc1ccc2ccccc2c1 | -9 | 33* | -7 | 0 | -11
C/C(=N\N=C1/SC(CC(=O)O)C(=O)N1c1ccccc1)c1ccc(C)cc1 (stereo not given) | -6 | 30* | -2 | -3 | -15
O=C(CN1CCCC1)N1c2ccccc2Sc2ccc(Cl)cc21 | -6 | 10 | 4 | 0 | -6
O=C(CN1CCN(c2ccccn2)CC1)Nc1ccc(OC(F)(F)F)cc1 | 1 | -24 | 9 | 16 | -11
O=C(CCS(=O)(=O)c1cccc2nsnc12)N1CCN(Cc2ccc3c(c2)OCO3)CC1 | -7 | 1 | -1 | 36* | -4
CCCCCCc1cc2cc(/C(N)=N/NC(=O)c3ccncc3)c(=O)oc2cc1O | -7 | -2 | 3 | 34* | 14
CCOC(=O)C1(CCc2ccccc2)CCN(Cc2nccn2CC)CC1 | -23 | -6 | -1 | 0 | 4
COC(=O)CN1C(c2ccc(Cl)cc2)=Nc2ccc(Cl)cc2C1c1ccccc1 (stereo not given) | -31 | 49* | 0 | 2 | -16
CC(C)CN1CCN(Cc2c[nH]c3ccccc23)CC1CCO (stereo not given) | -4 | -15 | -1 | 0 | 5
Cc1ccc(-c2noc(-c3ccc(NCC4CCCO4)c([N+](=O)[O-])c3)n2)cc1 (stereo not given) | nt | nt | nt | -1 | 4
CC(NC(=O)c1ccco1)C(=O)N1CCN(C(c2ccccc2)c2ccccc2)CC1 (stereo not given) | 57* | 5 | -3 | -1 | 3
COc1ccc(CCC(=O)NNC(=O)Nc2cccc(Cl)c2)cc1 | -5 | -8 | 1 | 0 | 5
O=C(OCCC12CC3CC(CC(C3)C1)C2)c1ccc(NCc2cc(O)ccc2O)cc1 | 64* | nt | ? | nt | nt
